FMDV inh – foot and mouth disease virus antiviral activity. FMDV antiviral cell-based qHTS. Potency, µM (top dose mostly 57.9 µM), for inactives: top-dose activity change, negative = inhibition, most hits filed as inhibitors. 1.2% of 410,000 active. AID 1159524; calls by dose curve; tested in HEK293T cells; note: read-out not given here; potency is the fitted concentration of half-maximal effect; nearly all actives have a fitted effect of over 45% in size
MARV entry inh – blocks Marburg virus binding to or entry into cells; 1.8% of 300,000 active; AID 540276; Marburg virus pseudotyped entry inhibition, cell reporter; Potency, µM (titrated, usually from 37.8 µM), without a hit: top-dose activity change, negative = inhibition, usual class: inhibitors; calls by dose curve; tested in HEK293 cells; note: potency is the fitted concentration of half-maximal effect
HCV inhibitor – blocks hepatitis C virus. AID 651820. Huh7.5.1 HCVcc-Cre infection, luciferase reporter, 44 h. Potency, µM (titrated, usually from 41.8 µM), inactives show at the top dose activity change, negative = inhibition, most hits filed as inhibitors. 3.4% of 340,000 active; active = well fitted inhibition curve with a large enough effect; inconclusive = small, poorly fitted or top-dose-only effect, or another doubt; inactive = no such curve, though single readings can be large or run the other way; note: potency is the fitted concentration of half-maximal effect
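Reporter virus HCVcc-Cre (~0.5 moi) infects cells exposed to compound; seeding density 1,000 cells/well with 4 h settling beforehand. Luminescence, 15 sec read, taken 44 h post-infection following a 15 min RT substrate incubation.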
LASV entry inh – Lassa virus entry inhibition | Lassa virus pseudotype entry inhibition, cell reporter | Potency, µM (highest dose often 37.9 µM), without a hit: at the highest dose activity change, negative = inhibition, hits mostly inhibitors | 1.2% of 300,000 active | AID 540256; calls by dose curve; tested in HEK293 cells; note: potency is the fitted concentration of half-maximal effect; nearly all actives have a fitted effect of over 50% in size
HCMV inh – human cytomegalovirus inhibition. HFF cells, HCMV-luciferase reporter, 72 h; stronger effect = lower value. activity change, negative = inhibition, % at 57.5 µM. 4.5% of 410,000 active. AID 1259415; in the data active = activity change below about -60%; inconclusive = no clear call, values can overlap the other calls; inactive = above about -39%
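Cell-based, HFFs, 1000 cells/well, 16 h 37C; cpds in DMSO + HCMV-luc, MOI 1 PFU/cell; 72 h 37C; OneGlo luminescence after 5 min RT; norm. to buffer vs Salinomycin 10uM.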
Starred values were filed as active, the others as inactive; ? = inconclusive; / = no result given; + = active, no number; [ ] = dose if it differs, or a comment. Sampled rows, rich in hits. Any-hit rate of the full collection: about 7.9%. % is set by controls: 0 for no effect and ±100 for the full control effect.

SMILES | FMDV inh | MARV entry inh | HCV inhibitor | LASV entry inh | HCMV inh
Cc1ccc(NC(=O)Cn2c(=O)cnc3ccccc32)cc1S(=O)(=O)N1CCCCC1 | ? | / | 11µM* | / | ?
O=C(N/N=C/c1cn(-c2ccccc2)nc1-c1cc2ccccc2o1)c1ccccc1Br | 0% | 10µM* | ? | ? | -3
COc1ccc(CNC(=O)c2cc3c(=O)n(C)c4ccccc4c3n2C)cc1 | -2% | 2%[46.1 µM] | / | -10%[46.1 µM] | 2
COc1ccc2c(c1)c(CC(=O)NCc1cc([N+](=O)[O-])ccc1O)c(C)n2C(=O)c1ccc(Cl)cc1 | 40µM* | -10% | ? | 8% | /
CC(C)Cn1c(=O)c(C(=O)N/N=C/c2cccc(F)c2)c(O)c2ccccc21 | -28% | ? | 20µM* | 13% | ?
O=C(c1ccc2c(c1)N(Cc1cccc(Cl)c1)C(=O)c1ccccc1S2(=O)=O)N1CCCC1 | -1% | / | / | -21%[46.1 µM] | ?
Cc1ccc(C)c(N2CCN(CCCNC(=O)Cn3cc4c(n3)CCCCC4)CC2)c1 | ? | -1% | 5.6µM* | / | -30
COc1cccc(N2C(=O)C(O)=C(C(C)=O)[C@@H]2c2ccc(OC)c(OC)c2)c1 | / | 7% | / | / | /
Cc1ccc(S(=O)(=O)N2C[C@@H](C)[C@]3(C2)[C@H](O)[C@H](OC(=O)Nc2cccs2)C[C@H]2C(=O)N(c4ccccc4)C(=O)[C@H]23)cc1 | ? | / | / | / | -104*
C/C(=N/Nc1ccccc1C(=O)O)c1cccs1 | 81% | 6% | 17% | ? | 68
CCC(=O)Nc1ccc(-c2nnc(SCC(=O)NC[C@H]3CCCO3)n2C)cc1 | / | -7% | / | / | /
CCC(c1ccc(O)c(O)c1)C(CC)c1ccc(O)c(O)c1 (stereo not given) | -18% | ? | 13µM* | ? | /
O=C(CCCN1C(=O)/C(=C\c2cccs2)SC1=S)Nc1ccc(O)cc1 | -11% | ? | ? | ? | -99*
CN1CCCC1CCNC1C2CC3CC(C2)CC1C3 (stereo not given) | 10% | 13µM* | / | -50%[14.3 µM] | -39
CC(=O)c1ccc(-c2cnc3c(NC=O)cc(-c4ccc(S(C)(=O)=O)cc4)cn23)cc1 | -19% | / | / | / | 25
COc1ccccc1N(CC1CO1)S(=O)(=O)c1ccccc1 (stereo not given) | -5% | 9%[46.1 µM] | 15% | -17% | 20
O=C(NCCc1c[nH]c2ccccc12)C(=O)NCC1OCCCN1S(=O)(=O)c1cccs1 (stereo not given) | ? | 10%[46.1 µM] | ? | ? | -19
COc1ccc([C@H]2C[C@H](c3ccc(C)cc3)Nc3nc(N)nn32)cc1 | / | 7% | / | / | /
Cc1ccc(C(=O)NC(=S)Nc2ccc(NC(=O)c3cccc(Cl)c3)cc2)cc1 | 3% | 1.3µM* | -11% | 2.3µM* | ?
O=C(C1CC1)N1CCc2cc(Br)cc(S(=O)(=O)NC3CCCCC3)c21 | 24% | ? | 7.1µM* | ? | -15
O=C(CSc1nc2nccnc2c(=O)n1CCc1c[nH]c2ccccc12)Nc1ccc(F)cc1 | -3% | / | / | -12%[46.1 µM] | -63*
CC(C)NC(=O)C1(C)CCN1CCC(=O)c1ccccc1 (stereo not given) | -15% | / | / | / | 5
Cc1ccc2nc(COc3ccccc3NC(=O)C(C)(C)C)cc(=O)n2c1 | -20% | / | / | -1%[46.1 µM] | 24
Cc1ccc(N2CCN(C(=O)c3cc(S(=O)(=O)N4CCCCC4)c[nH]3)CC2)c(C)c1 | -16% | / | / | -8%[46.1 µM] | ?
CN(C)c1cccc(NC(=O)C2Cc3c(-c4ccccc4Oc4ccccc4)ccnc3O2)c1 (stereo not given) | -35% | / | / | / | -83*
SMILES | FMDV inh | MARV entry inh | HCV inhibitor | LASV entry inh | HCMV inh
Cc1nnc(-c2ccco2)c2cn(-c3cccc(Br)c3)nc12 | 22µM* | -16%[46.1 µM] | ? | ? | -29
O=C1N(Cc2ccc(Br)cc2)c2cccc(Br)c2[C@@]12O[C@H](COc1ccccc1)CC1=CCCC12 (stereo not given in full) | / | 11%[14.2 µM] | / | / | /
COc1ccccc1CN(C)CC(=O)Nc1cccc(S(=O)(=O)N2CCCC2)c1 | 0% | -24% | ? | ? | -23
O=C(COC(=O)c1ccccc1[N+](=O)[O-])c1ccc(C2CCCCC2)cc1 | 11µM* | ? | -30% | -30% | ?
Nc1ncc(-c2ccccc2)c(-c2ccc(O)cc2O)n1 | ? | ? | ? | 5%[46.1 µM] | -61*
COC(=O)c1cc2ccc(OC)cc2c2cc(OC)c(OC)cc12 | ? | / | 1.4µM* | / | -30
Cc1ccc(OCCNC(=O)CNC(=O)c2ccccc2Cl)cc1 | -2% | 2% | 2% | -9% | -23
COC(=O)c1ccc2c(c1)c(-c1ccccc1)c(-c1ccccc1)n2C | ? | / | 7.1µM* | / | -12
C=CCC[C@H](Cc1ccc(F)cc1)C(=O)OC[C@@H](NC(=O)[C@@H](CC=C)CC(=O)N(CCO)Cc1ccccc1)C(C)(C)C | ? | / | 3.2µM* | / | 11
COc1cccc(-c2ncn(CCc3ccccc3OC)c2CC(C)C)c1 | / | / | / | / | -88*
COc1ccc(NC(=O)COc2ccccc2F)cc1S(=O)(=O)N1CCCCC1 | -11% | -22% | ? | ? | -3
CCC(=Nc1cccc(C(F)(F)F)c1)c1c(O)n(C)c(=O)n(C)c1=O | -31% | 1%[46.1 µM] | 10% | -8% | 24
COc1ccc(-n2ncc(C(=O)NCCc3ccsc3)c2C2CCN(C(=O)OC(C)(C)C)CC2)cc1 | 11% | / | / | ? | +
CN(C)S(=O)(=O)c1ccc(NC(=O)N2CCN(c3cccc(C(F)(F)F)c3)CC2)cc1 | 28µM* | ? | 11µM* | ? | -79*
Cc1cc(C)c(S(=O)(=O)Nc2ccc(-c3ccc(N4CCC(C)CC4)nn3)cc2)cc1C | 56% | / | / | ? | ?
CC(=O)c1c(C)[nH]c(C(=O)COC(=O)c2ccc3c(=O)n4c(nc3c2)CCC4)c1C | 4.5µM* | -3% | -3% | 9% | 4
CCN1C(=O)c2ccccc2Sc2ccc(NC(=O)Nc3ccc(C(C)=O)cc3)cc21 | -14% | -25%[46.1 µM] | / | 18%[46.1 µM] | -26
Cc1cnc(-n2ncc(C(=O)NCCN3CCOCC3)c2-c2cccs2)nc1-c1ccc(F)cc1 | -2% | / | / | / | /
Cc1cc2nc3n(c2cc1C)C(C)(C(=O)Nc1ccc2ccccc2c1)CCC3 (stereo not given) | / | / | / | / | 32
Cc1cccc(N2C(=O)c3cccc4cccc(c34)C2=O)c1 | -19% | / | ? | / | -32
CCOc1ccc(NC(=O)C(Cc2ccccc2)N2C(=O)c3cccc4cccc(c34)C2=O)cc1 (stereo not given) | -9% | ? | ? | ? | -99*
CC(=O)Oc1ccc(OC(C)=O)c(SCCCCCCl)c1 | ? | ? | 11µM* | ? | -72*
COc1ccc(NC(=O)COc2ccc(C)c(C)c2)cc1S(=O)(=O)N1CCCCC1 | ? | ? | ? | ? | 5
C=CCCc1ccc(C#N)c(SCc2c(C(=O)OCC)c3cc(OC(C)=O)c(Br)cc3n2C)n1 | ? | ? | ? | 7.9µM* | /

Screens: PubChem, National Center for Advancing Translational Sciences (NCATS)
